{
  "source": "PubChem BioAssay",
  "note": "The source made the active and inactive calls. The rule behind the calls is not given here.",
  "data": [
    {"molecular_target": "Pantothenate synthetase (Mycobacterium tuberculosis (strain ATCC 25618 / H37Rv)) (UniProt P9WIL5)", "sequence (P9WIL5 whole entry, looked up)": "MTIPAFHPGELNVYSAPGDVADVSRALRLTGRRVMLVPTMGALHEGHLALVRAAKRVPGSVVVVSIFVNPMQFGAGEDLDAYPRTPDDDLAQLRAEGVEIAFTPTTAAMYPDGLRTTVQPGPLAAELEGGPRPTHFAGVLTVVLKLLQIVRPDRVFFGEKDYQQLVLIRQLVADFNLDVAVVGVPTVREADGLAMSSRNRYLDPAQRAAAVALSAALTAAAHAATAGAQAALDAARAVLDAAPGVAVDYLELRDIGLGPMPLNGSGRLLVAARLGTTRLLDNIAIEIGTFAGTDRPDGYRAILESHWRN", "assay": "Recombinant Mtb pantothenate synthetase (PanC) inhibitors, coupled enzyme, confirmatory (AID 375);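 note: 0% = full reaction with vehicle and 100% = no enzyme background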", "conditions": "coupled enzyme assay; at 10 µM, active compounds read high", "values": [
      {"smiles": "Cc1cccc2c1N(CC(=O)OC(C)C)C(=O)C2=O", "inhibition": "0% (inactive)"},
      {"smiles": "COc1cc2c(c(OC)c1)C(c1ccncc1)CC(=O)N2", "note": "(centres undefined)", "inhibition": "0% (inactive)"},
      {"smiles": "CC(=O)N(CCc1ccccc1C)Cc1cc2cc3c(cc2[nH]c1=O)OCO3", "inhibition": "7% (inactive)"},
      {"smiles": "Cc1nc2ccccc2c(=O)n1/N=C/c1ccncc1", "inhibition": "3% (inactive)"},
      {"smiles": "CC1CCN(C(=O)CSc2nc3c(cnn3-c3ccccc3)c(=O)[nH]2)CC1", "inhibition": "0% (inactive)"},
      {"smiles": "CCOC(=O)c1c(NC(=O)OC)sc(C(=O)N(C)C)c1C", "inhibition": "1% (inactive)"},
      {"smiles": "CC(C)C1Cc2c(C#N)c(N)sc(=S)c2CO1", "note": "(centres undefined)", "inhibition": "2% (inactive)"},
      {"smiles": "O=C(c1sc2ccccc2c1Cl)N(Cc1cccs1)C1CCS(=O)(=O)C1", "note": "(centres undefined)", "inhibition": "0% (inactive)"},
      {"smiles": "O=C(O)c1ccc(C2SCC(=O)N2Cc2ccccc2)cc1", "note": "(centres undefined)", "inhibition": "2% (inactive)"},
      {"smiles": "CN(C)CCOC(c1ccccc1)c1ccccc1", "note": "(tested in a mixture with another compound)", "inhibition": "0% (inactive)"},
      {"smiles": "O=C1C(CCS(=O)c2ccccc2)C(=O)N(c2ccccc2)N1c1ccccc1", "note": "(centres undefined)", "inhibition": "0% (inactive)"},
      {"smiles": "O=C1CC(c2ccccc2)n2nc(NC(=O)c3ccccn3)nc2N1", "note": "(centres undefined)", "inhibition": "0% (inactive)"},
      {"smiles": "O=S(c1ccsc1)c1ccsc1", "inhibition": "0% (inactive)"},
      {"smiles": "O=C1CC(N2CCC(C(=O)N3CCCCC3)CC2)C(=O)N1", "note": "(centres undefined)", "inhibition": "11% (inactive)"},
      {"smiles": "CCN1CCN(c2c(Cl)cccc2NC(=O)c2ccco2)CC1", "inhibition": "9% (inactive)"},
      {"smiles": "CC(=O)Nc1ccc2c(c1)nc(CCNC(=O)c1ccccc1)n2C", "inhibition": "0% (inactive)"},
      {"smiles": "CCOC(=O)C1CCN(C(=O)c2ccc(Cl)c(Cl)c2)CC1", "inhibition": "8% (inactive)"},
      {"smiles": "O=C(O)c1cc(O)c2c(c1)C(=O)c1cccc(O)c1C2=O", "inhibition": "9% (inactive)"},
      {"smiles": "CCCCNC(=O)OC(C)CNC(=O)Oc1cccc(C)c1", "note": "(centres undefined)", "inhibition": "0% (inactive)"},
      {"smiles": "CC1=C(C)[N+](=O)C2CCCCC2N1[O-]", "note": "(centres undefined)", "inhibition": "3% (inactive)"},
      {"smiles": "Fc1cccc(NCc2cn3ccccc3n2)c1", "inhibition": "0% (inactive)"},
      {"smiles": "Oc1ccc2cccnc2c1", "inhibition": "7% (inactive)"},
      {"smiles": "CC(C)(C)C1CCc2[nH]nc(C(=O)O)c2C1", "note": "(centres undefined)", "inhibition": "5% (inactive)"},
      {"smiles": "Cc1c(NC(=O)c2ccc(=O)oc2)c(=O)n(-c2ccccc2)n1C", "inhibition": "6% (inactive)"},
      {"smiles": "O=C(OCN1C(=O)c2ccccc2C1=O)C1CCCCC1", "inhibition": "1% (inactive)"},
      {"smiles": "CC(=O)OC(C)C[N+](C)(C)C", "note": "(centres undefined)", "inhibition": "3% (inactive)"},
      {"smiles": "c1ccc(-c2ccc(-c3ccccn3)nn2)nc1", "inhibition": "8% (inactive)"},
      {"smiles": "Cc1cnc(C(=O)Nc2ccc(-n3cnnn3)cc2)cn1", "inhibition": "14% (inactive)"},
      {"smiles": "CCN1CCN(C(=O)C2CCN(C(=O)c3cc4sccc4n3CC)CC2)CC1", "inhibition": "14% (inactive)"},
      {"smiles": "CCN1CCN(CCCNC(=O)C2c3ccccc3C(=O)N(C)C2c2ccc(OC)cc2)CC1", "note": "(centres undefined)", "inhibition": "0% (inactive)"},
      {"smiles": "C=CCn1c(-c2ccc(OC)cc2)nc2ccccc21", "inhibition": "0% (inactive)"},
      {"smiles": "O=S(=O)(c1ccccc1)N(Cc1nc(-c2ccccc2)no1)C1CCCCC1", "inhibition": "0% (inactive)"},
      {"smiles": "Cc1ccc(S(=O)(=O)N2CCN(C(=O)N3CCOCC3)C2C)cc1", "note": "(centres undefined)", "inhibition": "0% (inactive)"},
      {"smiles": "COc1cccc(-c2noc(CCC(=O)NC3CCCCC3)n2)c1", "inhibition": "1% (inactive)"},
      {"smiles": "O=C(Sc1nnnn1C1CCCCC1)c1cccs1", "inhibition": "0% (inactive)"},
      {"smiles": "COc1cccc2cc(C(=O)n3ccc(C)n3)c(=O)oc12", "inhibition": "1% (inactive)"},
      {"smiles": "COc1ccc(-c2ccc(-c3noc(-c4ccccc4OC)n3)c(OC)n2)cc1", "inhibition": "0% (inactive)"},
      {"smiles": "Cc1ccc(-c2[nH]nc3c2C(c2ccc(OC(=O)N4CCOCC4)cc2)C(C#N)=C(N)O3)cc1", "note": "(centres undefined)", "inhibition": "2% (inactive)"},
      {"smiles": "COC(=O)c1c(O)ccc(Oc2ccccc2)c1C(=O)OC", "inhibition": "0% (inactive)"}
    ]}
  ]
}
